The entries come from a sample that favours hits as a whole.
Tgondii IFNg: inhibitors of Toxoplasma gondii growth with IFN-gamma; Toxoplasma gondii growth in IFN-gamma-treated host cells; stronger effect = lower value; activity change, negative = inhibition, % (concentration not given with the values); 69,000 tested, 3.8% active; AID 1259416; in the data active means activity change below about -70%, passing the limit was not always enough;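 further: host cells are HeLa cells infected with Toxoplasma gondii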
Hits are given with their value; 0 = inactive.

SMILES	Tgondii IFNg
COC1C2CCC1N(C(=O)c1cnc(C)cn1)C2 (centres undefined)	0
Cc1ccc2[nH]cc(CCNC(=O)c3cc(-c4ccccn4)nc4ccccc34)c2c1	0
COc1ccc(NC(=O)CSc2nnc3c(C)cc4ccccc4n23)cc1	0
O=C(C#Cc1ccccc1)Nc1ccc(OC(F)(F)F)cc1	0
CCCCOC(=O)c1ccc(NC(=O)Nc2ccc(Cl)c(Cl)c2)cc1	0
Cc1ccc(-c2coc(-c3ccc(NC(=O)Nc4ccc(C)c(C)c4)cc3)n2)cc1	0
CC(C)c1nc(CCN(C)C(=O)c2nc3c(s2)CCCC3)no1	0
CC1CCN(c2ncnc3c2cnn3CC(=O)NCc2ccc(Br)cc2)CC1	-94.2
Brc1ccc(SCCc2nc3ccccc3o2)cc1	0
CC(Cn1cnc2c3cc(F)ccc3n(CC(=O)NC3CCCC3)c2c1=O)c1ccccc1 (centres undefined)	-102
O=C(NCc1cccnc1)c1cc2cc(C34CC5CC(CC(C5)C3)C4)ccc2oc1=O	0
O=c1[nH]cnc2c1sc1nc(-c3ccccc3)cc(-c3ccccc3)c12	0
COCC(=O)Nc1ccc(-c2nc(Cn3nc(C)c(C)c3C)c(C)o2)cc1	0
C[C@]12CCC3c4ccc(OC(=O)c5ccccc5)cc4CCC3C1CCC2=O (some centres undefined)	0
CCn1cc(C(CNC(=O)Nc2cccc(SC)c2)c2cccnc2)c2ccccc21 (centres undefined)	-111
O=C(NCC1CCCO1)c1nc(-c2cn(Cc3ccccc3)cn2)n2ccccc12 (centres undefined)	0
COc1ccc(-c2csc(C(N)=O)c2)cn1	0
COc1ccc(-c2nc(Cc3noc(-c4ccc(C#N)cc4)n3)c(C)o2)cc1	0
Cc1ccc(S(=O)(=O)NCCCNC(=O)c2cnccn2)cc1	0
CCN(CC)C(=O)CC1CC2(CCN(C(=O)N3CCCC3)CC2)Oc2ccccc21 (centres undefined)	0
O=C(c1ccco1)N1Cc2nccn2CC(COc2cccnc2)C1 (centres undefined)	0
Cc1cc(C)n(CCCN(C)c2nc(-c3ccccc3)nc3c2CCNC3)n1	0
CCNC(=O)c1sc2cc(C)ccc2c1Cl	0
Cc1nc(C)c(C(=O)N2CCC(C(=O)N3CCCCCC3)C2)o1 (centres undefined)	0
CN(C)CCN1C(=O)CC2C1CCN2C(=O)Cc1cccs1 (centres undefined)	0
SMILES	Tgondii IFNg
COc1ccc(OC)c(S(=O)(=O)N2CCC3(CC2)Nc2cc(C)ccc2-n2cccc23)c1	0
CCCCOc1ccc(C(=O)NCCc2csc(-c3ccc(OC)cc3)n2)cc1	-109.7
CCc1nn(C)c(Cl)c1CN1CCC(C(=O)N2CCOCC2)CC1	0
COCCN1CCOCC2(CCCN(C(=O)c3ccc4ncccc4c3)C2)C1 (centres undefined)	0
COc1ccc(C(=O)N(Cc2cccc(F)c2)C2(C(=O)NCc3ccccc3)CCN(C(C)=O)CC2)cc1	0
CC(C)c1nnc(CN(C)C2CCCc3ccccc32)o1 (centres undefined)	0
O=C(NCc1ccccc1)Nc1ccc(-c2nc(-c3ccccc3)co2)cc1	0
COc1ccc(-c2nn3c(Cn4nnc5ccccc54)nnc3s2)cc1	0
O=C(c1c[nH]c2ccccc12)N1CCC(c2nc(-c3ccccc3)no2)C1 (centres undefined)	0
Cc1ncccc1Oc1ncnc(N2CC[C@@H](N3CCOCC3)[C@H](O)C2)c1C	0
O=C(c1sc2cc(Cl)ccc2c1Cl)N1c2ccccc2Sc2ccccc21	-80
c1cc2c(cc1OCC1CCN(Cc3cc4n(n3)CCNC4)CC1)CCC2	-87
COc1ccc(-c2nc3c(s2)CN(S(=O)(=O)c2ccc(C(C)(C)C)cc2)CC3)cc1	0
Cc1cc(C(=O)c2ccc(C(C)(C)C)cc2)c(N)s1	0
CC(=O)Nc1cccc(-c2ccc(C(=O)N3CCCC3)cn2)c1	0
O=S(=O)(Oc1cccc2cccnc12)c1ccc(-c2ccno2)s1	0
CC(C)CN1CCS(=O)(=O)[C@H]2CCN(S(=O)(=O)Cc3ccccc3)CC[C@@H]21	0
Cc1ccc(Sc2ncnc3ccsc23)cc1	0
Cc1cccc(NCc2c(C#N)c3ccccc3n2C)c1	0
Cc1nn(Cc2nc(-c3ccc(NC(=O)c4ccccc4)cc3)oc2C)c(C)c1C	-93
COc1ccc(C(=O)N(c2cc(OC)cc(OC)c2)C2(C(=O)NCc3ccccc3)CCN(C(C)=O)CC2)cc1	0
Cc1nc(N)cc(CC2CCN(CCS(=O)(=O)c3ccccc3)CC2)n1	0
Cc1oc(-c2ccccc2)nc1CN(c1ccccc1)S(=O)(=O)c1ccccc1	0
CCOc1ccc(S(=O)(=O)N2CCC3(CC2)c2cccn2-c2ccc(C)cc2N3CC)cc1	-91.7
CCn1c(CC2CCN(c3nnnn3-c3ccccc3)CC2)nn(C)c1=O	0
SMILES	Tgondii IFNg
COc1ccc(C)cc1NC(=O)Nc1ccc(-c2nc(-c3cc(C)ccc3C)co2)cc1	-72.0
COc1ccc(-c2ccccc2)cc1-n1ccnc1-c1cnc[nH]1	-81.6
COc1c(C)c2c(c(O)c1C/C=C(\C)CCC(=O)OCCN1CCOCC1)C(=O)OC2	-76
O=C(CSc1nc2ccccc2o1)Nc1nnc(SCc2ccccc2)s1	0
Cc1ccc2nc(SCC(=O)Nc3ccc(F)cc3)c(C)cc2c1	0
CCN1c2cc(Cl)ccc2C(=O)NC12CCN(C(=O)Nc1ccccc1C)CC2	0
Cc1ncc(Sc2ccc(Cl)cc2)c(-c2ccc(Cl)cc2)n1	0
COc1ccc(Cc2nnc3sc(Cc4ccccc4)nn23)cc1	0
CC(=O)N[C@@H](Cc1ccccc1)C(=O)N1C[C@@H]2[C@H](C1)c1ccccc1[C@@H]2NC(C)=O	0
CCn1cnnc1CCNC(=O)c1cccc(CC2CCNCC2)c1	0
Cc1onc(-c2ccccc2)c1C(=O)Oc1ccccc1N1CCOCC1	0
OC(CCCN1CCCCC1)(c1ccccc1)c1ccccc1	0
COc1ccc(C(=O)NCCc2csc(-c3ccc(Cl)cc3)n2)c(OC)c1	-85.5
Cc1nc(-c2ccc(Cl)cc2)cs1	0
Cc1cc(C(=O)NC(c2nnc3n2CCNCC3)C(C)C)nc(C)n1 (centres undefined)	0
Cc1ccc(-n2sc(=O)n(Cc3ccc(F)cc3)c2=O)cc1	0
CC1=CC(C)C(COC(=O)NC2CCCCC2)(COC(=O)NC2CCCCC2)C(C)C1 (centres undefined)	-101
Cc1cc(C)cc(Nc2nc(-c3nnc(-c4ccccc4)o3)nc3ccccc23)c1	0
COc1cc(OC)nc(N2CC(c3ccccn3)C2)n1	0
CC(C)(C)c1ccc(O)c(CN2CCC(CN)C2)c1 (centres undefined)	0
CC(C)Cc1nc2ccccc2c(=O)n1NC(=O)c1sc2ccccc2c1Cl	0
COc1cccc(CNC(=O)N2CCc3nc(-c4ccccc4)sc3C2)c1	0
COc1ccccc1N1CCN(C(=O)C2CCCCC2)CC1	0
COc1cc2c(cc1OC)C(c1ccccc1Cl)N(c1ccc(C)cc1)C(=O)C2 (centres undefined)	-91
O=C(Nc1ccc(Cl)cc1)Nc1ccc(Cl)c(C(F)(F)F)c1	-77
CCOC(=O)C1(Cc2cc(-c3ccccc3C)no2)CCN(Cc2ccccn2)CC1	-76.6
Cc1cccc(NC(=O)c2c(O)c3cccnc3n(-c3ccccc3)c2=O)c1C	0

Source: PubChem
